Among the data in PubChem BioAssay (Tox21) are Potency and outcome values, retold here.

A short description of assay [1]: qHTS assay to identify small molecule antagonists of the progesterone receptor (PR) signaling pathway - cell viability counter screen (AID 1346798).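 Note: HEK293T PR-UAS-bla cells stimulated with the agonist R5020; series mostly up to about 92 µM; nearly all actives have a fitted effect of over 50% in size.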 The method, boiled down:
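Same-well multiplex: after 16 hr at 37C with compound and R5020 stimulation, HEK293T cells carrying a UAS-bla reporter received LiveBLAzer substrate (2 hr RT), then CellTiter-Glo (30 min RT) for luminescent viability.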

A short description of assay [2]: qHTS assay to identify small molecule agonists of the progesterone receptor (PR) signaling pathway - cell viability counter screen (AID 1346799; calls by dose curve; note: nearly all actives have a fitted effect of over 45% in size). The method, boiled down:
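Counter screen for cytotoxicity: compound-treated PR-UAS-bla HEK293T cells (16 hr, 37C, 5% CO2) were assayed with CellTiter-Glo, luminescence measured after 30 min at room temperature.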

Assay [3] in a line: qHTS assay to identify small molecule antagonists of the TGF-beta/Smad signaling pathway - cell viability counter screen (AID 1346824). Note: nearly all actives have a fitted effect of over 50% in size. The method, boiled down:
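Cytotoxicity counter-screen run in the same wells as the beta-lactamase Smad reporter read: CellTiter-Glo luminescence after 30 min at room temperature. HEK 293T SBE-bla cells had 5 hr compound exposure at 37 C with TGF-beta1 (0.25 ng/mL stock).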

The nature of assay [4]: qHTS assay to identify small molecule agonists of the TGF-beta/Smad signaling pathway - cell viability counter screen (AID 1346829). Note: top concentration of the series differs between compounds; nearly all actives have a fitted effect of over 45% in size. The method, boiled down:
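After overnight seating at 37 C and 5% CO2, reporter cells got compounds for 5 hr and FRET substrate for 2 hr; cell viability then came from CellTiter-Glo luminescence.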

Assay [5] is described as follows: qHTS assay to identify small molecule agonists of the TGF-beta/Smad signaling pathway (AID 1346859; active = well fitted activation curve with a large enough effect in the signal ratio in the repeat runs, not every such curve was filed as active; the % refers to the signal ratio; note: series mostly up to about 77 µM). The method, boiled down: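 Smad-responsive beta-lactamase reporter cells (HEK 293T) received compounds from DMSO stocks after overnight attachment, were incubated 5 hr, then treated 2 hr with FRET substrate before dual-emission fluorescence measurement (405 nm excitation).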

The nature of assay [6]: Human pregnane X receptor (PXR) small molecule agonists, qHTS cell viability counter screen (AID 1346977). Note: nearly all actives have a fitted effect of over 50% in size. The method, boiled down: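 Measures live-cell protease fluorescence (CellTiter-Fluor) in PXR-Luc HepG2 cells treated 24hr with compounds at 37C. Cells had 5hr to attach before pin transfer of DMSO solutions.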
The nature of assay [7]: Caspase-3/7 induction in HepG2 cells by small molecules, qHTS assay (AID 1346978). Note: nearly all actives have a fitted effect of over 15% in size. The method, boiled down:
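Caspase-3/7 induction was measured by Caspase-Glo 3/7 luminescence (30 min, room temperature) after a 17 hr compound exposure of wild-type HepG2 cells seeded at 2,000 per well and pre-incubated 5 hr.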

Assay [8] can be described thus: Caspase-3/7 induction in CHO-K1 cells by small molecules, qHTS cell viability counter screen (AID 1346979). Note: nearly all actives have a fitted effect of over 35% in size. Note: potency is the fitted concentration of half-maximal effect. The method, boiled down: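 In the same wells as the caspase read, viability of compound-treated wild-type CHO-K1 cells was assessed using CellTiter-Fluor, added after 16hr at 37C and measured by fluorescence following 1hr further incubation.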
Assay [9] can be described thus: Caspase-3/7 induction in CHO-K1 cells by small molecules, qHTS assay (AID 1346980). Note: nearly all actives have a fitted effect of over 15% in size. The method, boiled down:
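Luminescent Caspase-Glo 3/7 read (30min, room temperature) quantified apoptosis induction. Cells were wild-type CHO-K1, treated with compound for 17hr at 37 C and 5% CO2.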

Assay [10] can be described thus: Caspase-3/7 induction in HepG2 cells by small molecules, qHTS cell viability counter screen (AID 1346981). Note: series mostly up to about 92 µM; nearly all actives have a fitted effect of over 30% in size. The method, boiled down:
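The parent HepG2 line is plated at 2,000 cells per well and rested 5 hr before compound pinning from DMSO stocks. Following a 16-hr treatment at 37 C, a fluorogenic live-cell substrate (CellTiter-Fluor) reports viability after 1 hr.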

Assay [11] deals with Nuclear receptor subfamily 1 group I member 2 (Homo sapiens) (UniProt O75469). Description: Human pregnane X receptor (PXR) small molecule agonists, qHTS assay (AID 1346982). Note: nearly all actives have a fitted effect of over 35% in size. Note: potency is the fitted concentration of half-maximal effect. The method, boiled down:
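After plating in 5% charcoal-stripped FBS and a 5 hr rest, PXR-Luc HepG2 cells received compounds in DMSO. Following 24 hr at 37 C, ONE-Glo was added and light output read.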

Assay [12] has as its target Cytochrome P450 2D6 (Homo sapiens) (UniProt P10635). Description: Cytochrome P450 Family 2 Subfamily D Member 6 (CYP2D6) small molecule antagonists: luciferase reporter qHTS assay (AID 1671196). Note: nearly all actives have a fitted effect of over 50% in size. Note: potency is the fitted concentration of half-maximal effect. The method, boiled down:
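Quantitative HTS of Tox21 chemicals against CYP2D6 using a luminescent proluciferin substrate. After NADPH addition, 1 h room-temperature reaction; luminescence recorded 20 min post detection reagent.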

In assay [13] the target is Cytochrome P450 2C19 (Homo sapiens) (UniProt P33261). Description: Cytochrome P450 Family 2 Subfamily C Member 19 (CYP2C19) small molecule antagonists: luciferase reporter qHTS assay (AID 1671197). Note: nearly all actives have a fitted effect of over 65% in size. Note: potency is the fitted concentration of half-maximal effect. The method, boiled down: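 Inhibition of CYP2C19 was scored from loss of luminescence in a P450-Glo proluciferin substrate assay, NADPH-started and run 1 h at 37C, with ketoconazole as positive control.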
Sequence of Cytochrome P450 2C19 (Homo sapiens) (P33261 whole entry, looked up): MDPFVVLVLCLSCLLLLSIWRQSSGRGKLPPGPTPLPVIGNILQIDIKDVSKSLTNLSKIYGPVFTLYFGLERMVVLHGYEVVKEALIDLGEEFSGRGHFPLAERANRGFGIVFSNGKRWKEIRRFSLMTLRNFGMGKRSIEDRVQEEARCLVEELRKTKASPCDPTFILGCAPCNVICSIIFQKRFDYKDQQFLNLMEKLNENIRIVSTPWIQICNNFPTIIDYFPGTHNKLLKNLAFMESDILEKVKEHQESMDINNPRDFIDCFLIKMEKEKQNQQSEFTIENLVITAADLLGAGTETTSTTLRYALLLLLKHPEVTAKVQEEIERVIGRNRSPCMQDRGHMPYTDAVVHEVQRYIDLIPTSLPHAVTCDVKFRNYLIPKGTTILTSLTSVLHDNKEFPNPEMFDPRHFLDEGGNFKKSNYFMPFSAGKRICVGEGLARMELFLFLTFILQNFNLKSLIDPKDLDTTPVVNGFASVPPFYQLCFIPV

The target of assay [14] is Cytochrome P450 2C9 (Homo sapiens) (UniProt P11712). Description: Cytochrome P450 Family 2 Subfamily C Member 9 (CYP2C9) small molecule antagonists: luciferase reporter qHTS assay (AID 1671198). Note: nearly all actives have a fitted effect of over 50% in size. Note: potency is the fitted concentration of half-maximal effect. The method, boiled down:
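Enzyme-substrate mix preincubated with compound 10 min at room temperature; reaction started with NADPH regeneration solution, 1 h 37C. Luminescent luciferin product read after 20 min detection reagent.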

Assay [15] addresses Cytochrome P450 1A2 (Homo sapiens) (UniProt P05177). Nature of the assay: Cytochrome P450 Family 1 Subfamily A Member 2 (CYP1A2) small molecule antagonists: luciferase reporter qHTS assay (AID 1671199). Note: nearly all actives have a fitted effect of over 50% in size. Note: potency is the fitted concentration of half-maximal effect. The method, boiled down:
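Quantitative high-throughput format using the P450-Glo CYP1A2 system. Reaction initiated by NADPH regeneration solution, 1 h at room temperature, then stopped with detection reagent; luminescence measured 20 min later.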

Assay [16] deals with Nuclear receptor subfamily 1 group I member 2 (Rattus norvegicus) (UniProt Q9R1A7). Description: Rat pregnane X receptor (rPXR) activation by small molecules, qHTS assay (AID 1346983). Note: potency is the fitted concentration of half-maximal effect; nearly all actives have a fitted effect of over 20% in size. The note with it: rPXR luciferase reporter cells, One-Glo luminescence, 24 h; max activation: stronger effect = higher value. The method, boiled down: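 Luminescent readout (One-Glo luciferase, 30 min room temperature) followed 24 hr compound treatment at 37 C of rPXR cells plated 2,000 per well and preincubated 5hr; qHTS format with compounds delivered in DMSO.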
Sequence of Nuclear receptor subfamily 1 group I member 2 (Rattus norvegicus) (Q9R1A7 whole entry, looked up): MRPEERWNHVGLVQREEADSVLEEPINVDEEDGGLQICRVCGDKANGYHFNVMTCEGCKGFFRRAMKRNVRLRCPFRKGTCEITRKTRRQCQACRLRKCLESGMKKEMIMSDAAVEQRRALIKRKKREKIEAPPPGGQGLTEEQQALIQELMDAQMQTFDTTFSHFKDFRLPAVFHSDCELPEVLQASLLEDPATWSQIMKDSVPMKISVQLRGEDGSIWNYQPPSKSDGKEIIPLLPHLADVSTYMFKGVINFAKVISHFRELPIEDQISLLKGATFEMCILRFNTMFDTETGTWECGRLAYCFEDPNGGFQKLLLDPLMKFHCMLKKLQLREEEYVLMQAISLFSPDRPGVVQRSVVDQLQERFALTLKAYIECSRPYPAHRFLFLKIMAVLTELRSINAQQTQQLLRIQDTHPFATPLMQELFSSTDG

The target of assay [17] is Thyrotropin-releasing hormone receptor (Homo sapiens) (UniProt P34981). Nature of the assay: qHTS assay to identify small molecule antagonists of the thyrotropin-releasing hormone receptor (TRHR) signaling pathway (AID 1346877; active = well fitted inhibition curve with a large enough effect in the repeat runs, not every such curve was filed as active; note: series mostly up to about 51 µM). The method, boiled down:
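Human TRHR in HEK293 cells; inhibition of the intracellular calcium rise triggered by 1 nM TRH was followed by fluorescence over 3 min. Compounds were run at 15 concentrations, three replicates each.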

For assay [18] the target is unchanged. Nature of the assay: qHTS assay to identify small molecule agonists of the thyrotropin-releasing hormone receptor (TRHR) signaling pathway (AID 1346891; calls by dose curve;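 note: HEK293 cells expressing TRHR with calcium dye readout; series mostly up to about 58 µM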). The method, boiled down: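 Agonist-mode calcium mobilisation screen: TRHR-transfected HEK293 cells cultured overnight (18 h), dye-loaded for 2 h at 37 °C, exposed to compounds, and monitored by fluorescence for 3 min.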

For assay [19], the target named is Nuclear receptor subfamily 1 group I member 2 (Homo sapiens) (UniProt O75469). Nature of the assay: Human pregnane X receptor (PXR) activation by small molecules, qHTS assay (AID 1346985). Note: potency is the fitted concentration of half-maximal effect; nearly all actives have a fitted effect of over 40% in size. The method, boiled down: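 DPX-2 cells (HepG2 co-transfected with a PXR response element and a CYP3A4-promoter luciferase construct) were seeded at 2,000 per well, rested 5 hr at 37C, then exposed to DMSO-dissolved compounds for 24 hr. Activation was read as luciferase luminescence.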
Sequence of Nuclear receptor subfamily 1 group I member 2 (Homo sapiens) (O75469 whole entry, looked up): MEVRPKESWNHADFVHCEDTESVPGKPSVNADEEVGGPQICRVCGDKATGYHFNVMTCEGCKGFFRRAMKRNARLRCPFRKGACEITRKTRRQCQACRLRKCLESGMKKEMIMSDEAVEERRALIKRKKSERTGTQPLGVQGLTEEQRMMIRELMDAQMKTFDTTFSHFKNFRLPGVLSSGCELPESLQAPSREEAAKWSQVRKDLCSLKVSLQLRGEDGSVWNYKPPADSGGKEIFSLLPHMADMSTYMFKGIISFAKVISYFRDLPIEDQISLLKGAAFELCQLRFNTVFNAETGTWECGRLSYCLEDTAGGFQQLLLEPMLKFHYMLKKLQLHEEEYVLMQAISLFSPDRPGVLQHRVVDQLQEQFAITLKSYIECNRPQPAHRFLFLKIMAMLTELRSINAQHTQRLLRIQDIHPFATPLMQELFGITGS

Where “and” joins values, the source holds several entries; their conditions need not be identical. Equal values may be shown once. Records with an inconclusive call do not appear. A structure can be active in one record and inactive in another. Calls of active or inactive are those of the source. Unless noted, calls come from the whole dose curve; as a rule, active = well fitted curve in the direction sought with a large enough effect in the repeat runs; inconclusive = weak or mixed curves; inactive = no such curve, though single readings can be large; an effect the other way counts as inactive or inconclusive.

Sequence of Thyrotropin-releasing hormone receptor (Homo sapiens) (P34981 whole entry, looked up): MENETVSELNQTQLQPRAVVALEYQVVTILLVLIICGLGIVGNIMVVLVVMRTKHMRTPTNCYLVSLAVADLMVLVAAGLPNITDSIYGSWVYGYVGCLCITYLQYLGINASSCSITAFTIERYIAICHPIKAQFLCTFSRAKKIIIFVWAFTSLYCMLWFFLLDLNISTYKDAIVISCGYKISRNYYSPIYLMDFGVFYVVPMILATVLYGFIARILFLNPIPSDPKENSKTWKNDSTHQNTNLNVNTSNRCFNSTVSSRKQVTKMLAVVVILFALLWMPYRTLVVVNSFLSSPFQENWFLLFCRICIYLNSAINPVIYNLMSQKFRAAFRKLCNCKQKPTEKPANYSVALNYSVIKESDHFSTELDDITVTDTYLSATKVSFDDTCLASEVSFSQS
Sequence of Cytochrome P450 1A2 (Homo sapiens) (P05177 whole entry, looked up): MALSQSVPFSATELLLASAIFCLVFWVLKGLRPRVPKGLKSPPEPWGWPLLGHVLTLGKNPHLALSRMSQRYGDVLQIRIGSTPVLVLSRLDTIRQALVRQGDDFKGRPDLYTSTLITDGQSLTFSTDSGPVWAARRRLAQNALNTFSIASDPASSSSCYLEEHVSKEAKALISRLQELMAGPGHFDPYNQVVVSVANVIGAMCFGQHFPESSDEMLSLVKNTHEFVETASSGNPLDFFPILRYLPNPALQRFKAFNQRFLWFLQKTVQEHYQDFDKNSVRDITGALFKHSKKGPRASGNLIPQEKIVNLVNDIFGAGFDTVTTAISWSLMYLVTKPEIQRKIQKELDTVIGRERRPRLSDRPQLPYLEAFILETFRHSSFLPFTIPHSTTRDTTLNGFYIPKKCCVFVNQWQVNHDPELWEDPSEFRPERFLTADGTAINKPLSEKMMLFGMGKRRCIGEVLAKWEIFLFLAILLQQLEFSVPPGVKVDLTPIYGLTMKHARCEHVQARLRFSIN
Sequence of Cytochrome P450 2C9 (Homo sapiens) (P11712 whole entry, looked up): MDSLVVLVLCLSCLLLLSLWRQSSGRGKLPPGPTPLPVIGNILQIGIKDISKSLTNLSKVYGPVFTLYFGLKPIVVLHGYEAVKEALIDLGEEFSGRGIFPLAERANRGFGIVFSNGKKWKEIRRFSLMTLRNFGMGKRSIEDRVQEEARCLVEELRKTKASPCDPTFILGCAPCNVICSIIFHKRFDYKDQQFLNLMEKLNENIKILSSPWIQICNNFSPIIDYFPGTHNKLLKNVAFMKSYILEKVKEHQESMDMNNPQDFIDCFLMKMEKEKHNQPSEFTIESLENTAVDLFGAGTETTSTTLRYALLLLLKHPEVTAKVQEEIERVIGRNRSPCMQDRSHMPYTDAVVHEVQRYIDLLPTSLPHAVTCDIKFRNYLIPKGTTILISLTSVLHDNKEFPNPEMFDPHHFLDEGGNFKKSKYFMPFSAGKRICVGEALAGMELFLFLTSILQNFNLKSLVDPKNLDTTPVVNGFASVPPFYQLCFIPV
Sequence of Cytochrome P450 2D6 (Homo sapiens) (P10635 whole entry, looked up): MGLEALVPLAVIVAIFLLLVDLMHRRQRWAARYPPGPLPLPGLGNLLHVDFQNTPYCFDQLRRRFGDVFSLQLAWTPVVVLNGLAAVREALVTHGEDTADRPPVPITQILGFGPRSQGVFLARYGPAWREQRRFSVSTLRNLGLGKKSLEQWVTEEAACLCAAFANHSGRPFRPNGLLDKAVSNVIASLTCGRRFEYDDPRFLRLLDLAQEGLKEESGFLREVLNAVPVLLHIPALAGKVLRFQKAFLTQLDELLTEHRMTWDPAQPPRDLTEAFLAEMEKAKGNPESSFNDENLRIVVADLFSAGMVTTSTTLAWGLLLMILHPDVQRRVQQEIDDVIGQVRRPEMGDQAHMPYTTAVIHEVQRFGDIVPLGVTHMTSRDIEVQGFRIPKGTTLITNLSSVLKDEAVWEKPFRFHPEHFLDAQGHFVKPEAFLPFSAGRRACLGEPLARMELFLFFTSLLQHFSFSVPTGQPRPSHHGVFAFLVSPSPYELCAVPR

On to `O=c1[nH]nnc2ccccc12`, for which the Potency result in assay [1], in assay [2], in [3], in assay [4], in assay [6] and in assay [7] was “inactive” throughout. Besides, the Potency entry in assay [8], in [10], in [11], in assay [12], in assay [13] and in [14] was “inactive” each time. Also, the Potency entry in assay [15] is “inactive”. Also, the call in assay [5] and in [9] was inactive.
As to `CC(O)COCC(C)O` (centres undefined), the Potency result in [1], in assay [2], in assay [3], in assay [4], in assay [6] and in assay [7] was “inactive” throughout. The Potency entry in assay [8], in [10], in assay [11], in assay [12], in assay [13] and in [14] was “inactive” each time. In assay [15], the Potency entry was “inactive”. Besides, the compound was called inactive in assay [5] and in [9].
Consider `CC(C)CC(=O)CC(C)C`, for which the Potency entry in assay [1], in [2], in assay [3], in assay [4], in [6] and in assay [7] was “inactive” throughout. For the same compound, the Potency result in assay [8], in [10], in assay [11], in assay [12], in assay [13] and in assay [14] was “inactive” in each case. Further, the Potency result in assay [15] was “inactive”. The compound was called inactive in assay [5] and in assay [9].
For the compound `CCCCCCCCC/C=C/CC1CC(=O)OC1=O` (centres undefined), the Potency entry in [1], in assay [2], in assay [3], in [4], in assay [6] and in [7] was “inactive” each time. The Potency result in [8], in assay [10], in assay [11] and in assay [15] was “inactive” each time. The compound was classed as inactive in [5] and in [9]. Also, the Potency result in assay [12] is “inactive and 39.9 µM (active)”; in assay [14] it was 80 µM (active) and 39.9 µM (active).
Consider `O=C(O)CC(C(=O)O)C(CC(=O)O)C(=O)O` (centres undefined), for which the Potency result in assay [1], in assay [2], in assay [3], in [4], in assay [6] and in assay [7] was “inactive” each time. The Potency result in assay [8], in [10], in assay [11], in assay [12] and in assay [14] was “inactive” throughout. Also, the result in assay [5] and in [9] was inactive.
With `O=C(O)c1cc(=O)c2c(OCC(O)COc3cccc4oc(C(=O)O)cc(=O)c34)cccc2o1`, the Potency result in [1], in assay [2], in assay [3], in [4], in assay [6] and in assay [7] was “inactive” each time. Besides, the Potency result in assay [8], in [10], in [11], in [12], in [13] and in assay [14] was “inactive” throughout. Also, in assay [15], the Potency result is “inactive”. Besides, the result in assay [5] and in assay [9] was inactive.
In the case of `CC(C)c1ccc(S(=O)(=O)O)cc1`, the Potency result in assay [1], in [2], in [3], in assay [4], in [6] and in assay [7] was “inactive” in each case. Besides, the Potency entry in [8], in assay [10], in [11], in assay [12], in assay [13] and in assay [14] was “inactive” throughout. For the same compound, the Potency result in assay [15] was “inactive”. Further, the result in assay [5] and in [9] was inactive.
As for `COc1ccc2cc([C@H](C)C(=O)O)ccc2c1`, the Potency result in assay [1], in assay [2], in assay [3], in assay [4], in assay [6] and in assay [10] was “inactive” throughout. The result in assay [5] and in assay [9] was inactive.
Regarding `C[C@H]1C[C@@H]2[C@H]([C@@H](O)C[C@@]3(C)[C@H]2CC[C@]3(O)C(=O)CO)[C@@]2(C)C=CC(=O)C=C12`, the Potency entry in assay [1], in assay [2], in assay [3], in assay [4], in [6] and in assay [7] was “inactive” throughout. The Potency entry in assay [8], in [10] and in [15] was “inactive” throughout. In addition, the result in assay [5] and in assay [9] was inactive. The Potency in assay [16] was 1.58 µM (active).
Regarding `CCCCC(CC)COC(=O)C(C#N)=C(c1ccccc1)c1ccccc1` (centres undefined), the Potency result in assay [1], in [3], in [4], in [17], in assay [6] and in assay [7] was “inactive” each time. In addition, in assay [10], the Potency entry is “inactive”. In addition, the compound was called inactive in [5], in assay [18] and in [9]. Further, the Potency in assay [8] is 48.6 µM (active) and 18.8 µM (active); in [11] it was 13.7 µM (active) and 10.6 µM (active); in assay [19], 10 µM (active); in assay [12], 5.03 µM (active) and 5.49 µM (active); in [13] it was 7.1 µM (active); in assay [14], 2.83 µM (active) and 3.09 µM (active). Moreover, the Potency in [15] is 31.7 µM (active).
Regarding `CN(C)CCOCCN(C)C`, the Potency result in assay [1], in assay [2], in assay [3], in assay [4], in assay [6] and in assay [7] was “inactive” each time. Moreover, the Potency result in assay [8], in assay [10], in [11], in assay [12], in [13] and in [14] was “inactive” throughout. For the same compound, the Potency entry in assay [15] is “inactive”. Moreover, the outcome in assay [5] and in assay [9] was inactive.
